# Results reported in PubChem BioAssay (NCATS).
# Assay: qHTS profiling of the MIPE4 collection as inhibitors of Plasmodium falciparum (3D7) proliferation (AID 743344);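 further: scaled between DMSO vehicle wells and 0.29 µM artemisinin as full inhibition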
# Details: P. falciparum 3D7 in erythrocytes, SYBR Green DNA fluorescence, 72 h; at 28.5 µM unless noted
# Summary of the method: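 Parasite DNA was quantified by SYBR Green I fluorescence (ex 485, em 535 nm) after overnight lysis in saponin/Triton buffer at room temperature. Cultures at 0.3% parasitemia and 2.5% hematocrit were first exposed to compound for 72 h at 37 C; signals were normalised to artemisinin (0.29 uM) and vehicle wells.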
row,Compound,"parasite growth, % of DMSO control"
1,COc1ccc2cc([S+]([O-])Cc3ncc(C)c(OC)c3C)nc2c1,32.2%
2,CN(N=O)C(=O)N[C@H]1C(O)OC(CO)[C@@H](O)[C@H]1O (stereo partly specified),81.6%
3,Oc1ccc(-c2ccc(-c3cc(Nc4cccc(CNC5CC5)c4)n[nH]3)cc2)c(O)c1,9.07%
4,NC(=NCCCCCCN=C(N)N=C(N)Nc1ccc(Cl)cc1)N=C(N)Nc1ccc(Cl)cc1,12.4%
5,C[C@@H](Cc1cc2c(c(C(N)=O)c1)N(CCCO)CC2)NCCOc1ccccc1OCC(F)(F)F,48.1%
6,O=C(Nc1cc2cc[nH]c2cn1)c1ccccc1,76.5%
7,Cc1ccc(O)c(C(CCN(C(C)C)C(C)C)c2ccccc2)c1 (stereo unspecified),11.8%
8,C[C@@H](Oc1ccc2[nH]nc(C=Cc3cnn(CCO)c3)c2c1)c1c(Cl)cncc1Cl,5.43%
9,COc1cc2c(cc1O)CCC1C2CC[C@@]2(C)C1CC[C@@H]2O (stereo partly specified),79.6%
10,Nc1nc2c(c(=O)[nH]1)N(C=O)[C@H](CNc1ccc(C(=O)N[C@@H](CCC(=O)O)C(=O)O)cc1)CN2,106%
11,COc1ccc(C(C)=O)c(O)c1,86.4%
12,Cc1ccc2nc(NCCN)c3ncc(C)n3c2c1,63.3%
13,CC(C=CC=C(C)C=CC1=C(C)CCCC1(C)C)=CC=CC=C(C)C=CC=C(C)C=CC1=C(C)CCCC1(C)C,11.9%
14,CCOC(=O)[C@@H](N)Cc1ccc(-c2cc(O[C@H](c3ccc(Cl)cc3-n3ccc(C)n3)C(F)(F)F)nc(N)n2)cc1,5.93%
15,CCn1c(=O)c2c(nc(C=Cc3ccc(OC)c(OC)c3)n2C)n(CC)c1=O,37.9%
16,CC(=CC(=O)Nc1ccccc1C(=O)O)c1ccc2ccccc2c1,383%

row,Compound,"parasite growth, % of DMSO control"
1,C#Cc1cccc(Nc2ncnc3cc(OCCOC)c(OCCO)cc23)c1,6.81%
2,O=C(C=CC=Cc1ccc2c(c1)OCO2)N1CCCCC1,87.5%
3,CCCCCCCCc1ccc(CCC(N)(CO)CO)cc1,9.21%
4,O=C(Nc1nnc(-c2ccco2)o1)c1cc(-c2ccccc2)nc2ccccc12,51.6%
5,C[C@H](O)[C@@H]1C(=O)N2C(C(=O)O)=C(S[C@@H]3CN[C@H](CNS(N)(=O)=O)C3)[C@@H](C)[C@@H]12,107%
6,C=CC(=O)Nc1cccc(Nc2nc(NC3CCC(N(C)C)CC3)nc3c2ncn3C(C)C)c1 (stereo unspecified),10.5%
7,OC[C@H]1OC(O)C[C@@H](O)[C@H]1O (stereo partly specified),96.9%
8,CCOC(=O)N1CCN([N+]([O-])=NOc2ccc([N+](=O)[O-])cc2[N+](=O)[O-])CC1,67.7%
9,CCC(C(=O)O)C1CCC(C)C(C(C)C(O)C(C)C(=O)C(CC)C2OC3(C=CC(O)[C@@]4(CC[C@](C)(C5CC[C@@](O)(CC)C(C)O5)O4)O3)C(C)CC2C)O1 (stereo partly specified),9.07%
10,C=C1C(=O)O[C@H]2[C@@H]1CCC(C)=CCC[C@@]1(C)O[C@@H]21,39.5%
11,CC(Oc1ccc(O)cc1)(P(=O)(O)O)P(=O)(O)O,64.8%
12,C=C1CCC2[C@](C)(CO)C(O)CC[C@]2(C)C1CC=C1C(=O)OCC1O (stereo partly specified),94.9% [at 57.5 µM]
13,CN(C)CC(=O)N1CCC(c2ccc(NC(=O)c3ncc(C#N)[nH]3)c(C3=CCCCC3)c2)CC1,12.3%
14,C[C@H](NCc1ccc2c(c1)nc(NC(=O)c1ccc(-c3cn[nH]c3)s1)n2CCc1ccccc1)C(C)(C)C,5.07%
15,CC[C@H]1OC(=O)[C@H](C)[C@@H](O[C@H]2C[C@@](C)(OC)[C@@H](O)[C@H](C)O2)[C@H](C)[C@@H](O[C@@H]2O[C@H](C)C[C@H](N(C)C)[C@@H]2O)[C@](C)(OC)C[C@@H](C)C(=O)[C@H](C)[C@@H](O)[C@]1(C)O,46.8%
